Reference: PubChem BioAssay (NCI)
This is part of a sample that, as a whole, favours compounds with a hit. Of some 79,000 tested, about 15% had one in any assay. Unmarked numbers belong to inactive results. The source made the active and inactive calls. Cut-off read from the data, not from the text of the source: active = growth inhibition above about 70%; inactive = the rest.

Legend:
[1] = NCI Yeast Anticancer Drug Screen. Data for the rad50 strain (AID 155);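 note: 0% = growth of vehicle-only cultures of the same strain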; settings: S. cerevisiae rad50 strain growth inhibition, active compounds read high
In short: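 Compounds were tested on a yeast strain with an engineered DNA damage repair alteration; the reported value is growth inhibition normalised to vehicle treatment.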

[2] = NCI Yeast Anticancer Drug Screen. Data for the mec2-1 strain (AID 157); settings: S. cerevisiae mec2-1 strain, active compounds read high
In short: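 Yeast mec2-1 mutant treated with compound. Readout: growth inhibition vs vehicle controls.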

[3] = NCI Yeast Anticancer Drug Screen. Data for the sgs1 mgt1 strain (AID 161);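 note: 0% = growth of cultures given vehicle only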; settings: S. cerevisiae sgs1 mgt1 strain, active compounds read high
In short: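 Genetically altered yeast, compound exposure, growth inhibition relative to vehicle.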

[4] = NCI Yeast Anticancer Drug Screen. Data for the cln2 rad14 strain (AID 165);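 note: 0% = growth equal to vehicle treated cultures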; settings: S. cerevisiae cln2 rad14 strain, active compounds read high
In short: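 cln2 rad14 yeast strain; compound exposure; growth inhibition read vs vehicle controls.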

[5] = NCI Yeast Anticancer Drug Screen. Data for the bub3 strain (AID 167); settings: S. cerevisiae bub3 mutant strain, active compounds read high
In short: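 Growth of a checkpoint-deficient yeast mutant is measured after compound exposure. Values represent inhibition relative to vehicle.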

[6] = NCI Yeast Anticancer Drug Screen. Data for the mlh1 rad18 strain (AID 175); settings: S. cerevisiae mlh1 rad18 strain growth inhibition, active compounds read high
In short: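 Yeast w/ defined DNA-repair lesions; compound exposure; growth vs vehicle controls → % inhibition.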

[7] = at 5.0 µM (retest, dose inferred, filed as 0.5)
[8] = at 50.0 µM (retest, dose inferred, filed as 5.0)

SMILES	growth inhibition [1, 7]	growth inhibition [1, 8]	growth inhibition ([1]; at 50.0 µM)	growth inhibition [2, 7]	growth inhibition [2, 8]	growth inhibition ([2]; at 50.0 µM)	growth inhibition [3, 7]	growth inhibition [3, 8]	growth inhibition ([3]; at 50.0 µM)	growth inhibition [4, 7]	growth inhibition [4, 8]	growth inhibition ([4]; at 50.0 µM)	growth inhibition [5, 7]	growth inhibition [5, 8]	growth inhibition ([5]; at 50.0 µM)	growth inhibition [6, 7]	growth inhibition [6, 8]	growth inhibition ([6]; at 50.0 µM)
CC(NNC(=S)N1CCCC1)c1cc2ccccc2cn1 (stereo not given)	30%	99% (active)	89.2% (active)	38%	99% (active)	90.8% (active)	62%	98% (active)	90.8% (active)	66%	96% (active)	90.3% (active)	64%	98% (active)	88.2% (active)	34%	98% (active)	92.2% (active)
O=c1c2c3c(sc2nc2n1N=C(c1ccc(Br)cc1)CS2)CCCC3	1%	-11%	21.2%	-3%	-11%	-0.4%	-5%	-1%	-22.8%	17%	10%	-32.2%	11%	-10%	-24.5%	-10%	-6%	-25.4%
CCCCc1c2c(nc3c1CC/C(=C\c1ccc([N+](=O)[O-])cc1)C3=O)CCCC2	92% (active)	92% (active)	88.5% (active)	97% (active)	94% (active)	92.6% (active)	38%	92% (active)	89.8% (active)	97% (active)	93% (active)	88.1% (active)	98% (active)	91% (active)	88.5% (active)	96% (active)	88% (active)	89.6% (active)
Cc1cccc2c1C1c3c(C)cccc3C(O)CC1CC2O (stereo not given)	15%	3%	36.5%	-6%	-4%	23.1%	-2%	45%	42.4%	-18%	-1%	30.1%	-10%	4%	33.5%	1%	28%	39.8%
C=CC(=O)c1ccc2c(c1)OCCOCCOCCOCCOCCO2	-18%	64%	77.8% (active)	4%	50%	54.5%	-13%	40%	62.8%	20%	42%	4.4%	-4%	78% (active)	78% (active)	0%	86% (active)	59.4%
CC(=O)O[C@@H]1[C@@H](O)[C@H]2O[C@@H]3C=C(C)CC[C@]3(CO)[C@]1(C)[C@@]21CO1	34%	93% (active)	-11.2%	28%	96% (active)	-22.9%	33%	95% (active)	5.35%	52%	98% (active)	-11.7%	13%	98% (active)	9.3%	33%	95% (active)	91.8% (active)
CCC(=O)[O][Bi]([c]1ccccc1)[c]1ccccc1	79% (active)	96% (active)	90.2% (active)	58%	97% (active)	92.4% (active)	68%	97% (active)	92.5% (active)	49%	95% (active)	90% (active)	81% (active)	96% (active)	91.5% (active)	85% (active)	97% (active)	90% (active)
c1ccc(C2=NCCC(c3ccccc3)S2)cc1 (stereo not given)	-2%	5%	-2.55%	-4%	3%	-4.1%	-3%	4%	55.5%	-19%	-4%	-41.5%	2%	0%	68.1%	0%	8%	21.9%
CCOC(=O)C1CC2(CCC1N)c1ccccc1-c1ccccc12 (stereo not given)	3%	28%	28.6%	-5%	8%	47.5%	-2%	27%	44.5%	-5%	34%	22.9%	-5%	23%	90.7% (active)	1%	81% (active)	37.5%
Cc1cc(Sc2ccccc2)c2c(C)ccc(C(C)C)cc1-2	0%	-7%	-13.8%	-8%	-12%	61.4%	1%	6%	-0.65%	-16%	-9%	78.2% (active)	-5%	-10%	21.4%	-2%	-3%	58%
